IL-1B inflam inh – qHTS for Inhibitors of Inflammasome Signaling: IL-1-beta AlphaLISA Primary Screen; THP-1 LPS/ATP IL-1B secretion, AlphaLISA, 16 h; stronger effect = lower value; activity change, % at 57.5 µM; hit rate 4.7% among 360,000; AID 743279, 2014; in the data active means activity change below about -50%; inconclusive means mostly about -30% to -49%
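THP-1 cells pretreated 1 hr with compounds (up to 57.5 uM final), then stimulated with LPS (250 ng/mL final) plus ATP (1.25 mM final); secreted IL-1B measured by AlphaLISA after 16 hr, decreased signal indicating inhibition.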
DT40 TDP1 no CPT – qHTS for Inhibitors of human tyrosyl-DNA phosphodiesterase 1 (TDP1): qHTS in cells in absence of CPT. DT40 Tdp1-/- hTDP1 cells, no CPT, ATP luminescence, 48 h. Potency, µM (top dose mostly 46.2 µM), inactives show at the highest dose activity change, negative = growth inhibition, usual class: inhibitors. hit rate 15% among 420,000; further: potency means the concentration at half of the fitted maximal effect; nearly all actives have a fitted effect of over 55% in size
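Stably hTDP1-transfected Tdp1-null chicken DT40 cells were treated with library compounds minus camptothecin and grown for at least 48 hr at 37 °C, after which cellular ATP was quantified by luminescence.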
ALOX12 inh – Primary qHTS assay for inhibitors of human arachidonate 12S-lipoxygenase (ALOX12): Round 2 | hit rate 1.1% among 580,000 | Potency, µM (doses to about 108 µM), for the others: top-dose activity change, negative = inhibition, usual class: inhibitors | purified 12hLO, xylenol orange hydroperoxide absorbance; further: potency means the concentration at half of the fitted maximal effect
Target sequence (P18054 whole entry, looked up): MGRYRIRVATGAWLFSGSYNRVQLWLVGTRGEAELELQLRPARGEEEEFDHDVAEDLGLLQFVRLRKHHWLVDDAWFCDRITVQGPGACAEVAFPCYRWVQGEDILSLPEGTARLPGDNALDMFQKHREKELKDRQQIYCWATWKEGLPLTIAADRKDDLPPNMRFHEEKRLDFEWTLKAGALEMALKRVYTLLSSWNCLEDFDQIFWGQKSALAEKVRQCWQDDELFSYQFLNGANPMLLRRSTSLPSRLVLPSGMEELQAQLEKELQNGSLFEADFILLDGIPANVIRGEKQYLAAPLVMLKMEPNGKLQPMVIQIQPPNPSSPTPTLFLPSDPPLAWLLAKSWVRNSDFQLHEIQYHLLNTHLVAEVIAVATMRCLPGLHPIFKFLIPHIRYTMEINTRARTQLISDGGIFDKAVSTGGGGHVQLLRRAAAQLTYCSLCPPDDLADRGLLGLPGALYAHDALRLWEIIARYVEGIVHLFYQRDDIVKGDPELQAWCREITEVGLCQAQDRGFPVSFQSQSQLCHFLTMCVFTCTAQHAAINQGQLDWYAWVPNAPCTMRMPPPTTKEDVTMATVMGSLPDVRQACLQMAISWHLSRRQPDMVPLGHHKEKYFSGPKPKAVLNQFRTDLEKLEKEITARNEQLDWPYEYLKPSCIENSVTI
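Purified human 12hLO at 150 nM in 25 mM Hepes, 0.01% Triton X-100, pH 7.0, preincubated 15 min at room temperature with compound. Reaction started with 40 uM arachidonic acid, 30 min at room temperature. Hydroperoxide measured by Fe-xylenol orange, 573/405 nm absorbance ratio.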
HT1080NT lethal – qHTS for induction of synthetic lethality in tumor cells producing 2HG: qHTS for the HT-1080-NT fibrosarcoma cell line | HT-1080-NT fibrosarcoma viability, CellTiter-Glo ATP luminescence, 48 h | Potency, µM (top dose mostly 46.1 µM), for inactives: at the highest dose activity, negative = less viability, most hits filed as cytotoxic | hit rate 1.6% among 360,000;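 further: NT is the 2HG producing partner of a matched IDH1 knockdown line; potency means the concentration at half of the fitted maximal effect; 0% = DMSO-treated cells and -100% = media-only wells without cells; nearly all actives have a fitted effect of over 55% in size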
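Read-out is CellTiter-Glo luminescence after 10 minutes at room temperature, following 48 hours' compound treatment of HT-1080-NT cells (750 cells/well, RPMI, 5% FBS, 37 degrees C).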
HT1080 IDH1KD tx – qHTS for induction of synthetic lethality in tumor cells producing 2HG: qHTS for the HT-1080-IDH1KD cell line. HT-1080 IDH1 knockdown viability, ATP luminescence, 48 h. Potency, µM (series often up to 46.1 µM), without a hit: at the top dose activity, negative = toxicity, most hits filed as cytotoxic. hit rate 2% among 360,000. AID 686971, 2013;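 further: potency means the concentration at half of the fitted maximal effect; 0% = DMSO wells and -100% = cell-free medium wells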
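Using the IDH1-knockdown HT-1080 line run in the same batch and compound series as the NT line, viability after 48 h at 37 °C was determined by CellTiter-Glo luminescence and expressed as % activity.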
DT40 TDP1 CPT – qHTS for Inhibitors of human tyrosyl-DNA phosphodiesterase 1 (TDP1): qHTS in cells in presence of CPT; chicken DT40 Tdp1-/-;hTDP1 cells + 20 nM CPT, ATP luminescence, 48 h; AID 686979, 2013; Potency, µM (doses to about 46.2 µM), without a hit: at the top dose activity change, negative = growth inhibition, actives largely listed as inhibitors; hit rate 12% among 420,000; further: potency means the concentration at half of the fitted maximal effect; nearly all actives have a fitted effect of over 55% in size
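Chicken DT40 Tdp1-/- cells stably complemented with human TDP1 were seeded at 400 cells/well in medium containing 20 nM camptothecin, exposed to pin-transferred compounds, and grown at 37 °C for at least 48 hr. Viability was read as ATP luminescence.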
The depositor's hits bear a star; [ ] = dose if it differs, or a comment. The sample as a whole holds a higher share of hits than the screen did. Unless noted, the call rests on the fitted dose curve; in most records, active means well fitted curve in the direction sought with a large enough effect; inconclusive means small, poorly fitted or top-dose-only effect, or another doubt; inactive means no such curve, though single readings can be large; an effect the other way counts as inactive or inconclusive. Unless noted, on the % scale 0 is the no-effect control and ±100 the full control effect.

What do the screens show for `CN(Cc1ccccc1)C(=O)CSc1nc2ccsc2c(=O)n1-c1ccc(F)cc1`?
DT40 TDP1 no CPT: 21µM*; ALOX12 inh: 1%; DT40 TDP1 CPT: inconclusive

Results for CN(C)S(=O)(=O)c1ccc(N2CCOCC2)c(C(=O)N2CCCc3ccccc32)c1 ?
ALOX12 inh: -2%

What do the screens show for `C[C@@H]1CN([C@H](C)CO)C(=O)c2c(c3ccccc3n2C)-c2ccccc2CO[C@@H]1CN(C)C(=O)Nc1ccc2c(c1)OCO2`?
IL-1B inflam inh: 20; DT40 TDP1 no CPT: inconclusive; ALOX12 inh: 0%; HT1080NT lethal: 10%; HT1080 IDH1KD tx: -14%; DT40 TDP1 CPT: inconclusive

How did COc1ccc(/C=C2\Sc3ccc(C(=O)NCc4cccnc4)cc3N(C)C2=O)cc1OC do in these assays?
IL-1B inflam inh: -80*; DT40 TDP1 no CPT: 16µM*; ALOX12 inh: -6%; HT1080NT lethal: 23µM*; HT1080 IDH1KD tx: 23µM*; DT40 TDP1 CPT: 21µM*

Results for CCc1ccc(CNC(=O)COC(=O)c2ccc(Cl)cc2)cc1 ?
ALOX12 inh: 1%

How did Cc1c(NN=C(C#N)C#N)c(=O)n(-c2ccccc2)n1C do in these assays?
IL-1B inflam inh: -61*; DT40 TDP1 no CPT: inconclusive; ALOX12 inh: 2%; HT1080NT lethal: 3%; HT1080 IDH1KD tx: -2%; DT40 TDP1 CPT: -85%

Results for COC(=O)c1ccccc1NC(=O)Cn1cnc2ccc(S(=O)(=O)N3CCC(C)CC3)cc2c1=O ?
IL-1B inflam inh: 9; DT40 TDP1 no CPT: -3%; ALOX12 inh: 0%; HT1080NT lethal: 4%; HT1080 IDH1KD tx: -13%; DT40 TDP1 CPT: 5%

Results for O=C(c1ccc(S(=O)(=O)N2CCCCC2)cc1)N1CCN=C1SCc1cccnc1 ?
IL-1B inflam inh: 1; DT40 TDP1 no CPT: inconclusive; ALOX12 inh: 10%; HT1080NT lethal: 1%; HT1080 IDH1KD tx: 2%; DT40 TDP1 CPT: 16µM*

What do the screens show for `Cc1cc(Cl)ccc1OCCCC(=O)N/N=C/c1cccc([N+](=O)[O-])c1`?
IL-1B inflam inh: -2; DT40 TDP1 no CPT: inconclusive; ALOX12 inh: -2%; HT1080NT lethal: -1%; HT1080 IDH1KD tx: 3%; DT40 TDP1 CPT: 15µM*

What do the screens show for `O=C(Cn1ccn2nc(-c3ccc(F)cc3)c(CO)c2c1=O)Nc1ccc(C(F)(F)F)cc1`?
ALOX12 inh: 18%

How did COc1cccc(CNC(=O)c2c(C)oc3ncnc(N4CCOCC4)c23)c1 do in these assays?
DT40 TDP1 no CPT: -1%; ALOX12 inh: 3%; DT40 TDP1 CPT: 14%

Results for CC(=O)Nc1ccc(NC2=Nc3ccccc3N3C2=Nc2c(c(C)nn2-c2ccccc2)C3c2ccccc2)cc1 (stereo not given) ?
IL-1B inflam inh: 22; DT40 TDP1 no CPT: 2.3µM*; ALOX12 inh: 13%; HT1080NT lethal: 16%; HT1080 IDH1KD tx: 17%; DT40 TDP1 CPT: 2.6µM*

Results for CCc1cccc(CC)c1NC(=O)CSc1nc(CN(C)C)nc2ccccc12 ?
ALOX12 inh: 1%

What do the screens show for `CC(C)CC1C(=O)N(Cc2cn(CC3CCCCC3)nn2)CCS(=O)(=O)N1Cc1ccc(-c2ccc(Cl)c(Cl)c2)cc1` (stereo not given)?
IL-1B inflam inh: -11; DT40 TDP1 no CPT: 16µM*; ALOX12 inh: -6%; HT1080NT lethal: inconclusive; HT1080 IDH1KD tx: -29%; DT40 TDP1 CPT: inconclusive

Results for CCC(=O)c1ccc(OCC(=O)OCC(=O)N(C)CC(=O)Nc2ccc(F)cc2)cc1 ?
IL-1B inflam inh: 19; DT40 TDP1 no CPT: 2%; ALOX12 inh: -4%; HT1080NT lethal: -9%; HT1080 IDH1KD tx: 5%; DT40 TDP1 CPT: -18%

What do the screens show for `COC(=O)[C@H](CC(C)C)N(Cc1cn(Cc2ccc(C)cc2)nn1)S(=O)(=O)c1ccccc1Br`?
ALOX12 inh: 8.9µM*

How did CC(=O)N1CCC2(CC1)C(=O)NN=C2c1ccccn1 do in these assays?
ALOX12 inh: -10%[176 µM]

Assay outcomes (PubChem)
